# Data taken from PubChem BioAssay.
# Active and inactive are the calls of the source.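 How the source made its calls, unless noted: active means fluorescence slope after compound addition differing from the mean of all screened samples at 99.7% confidence, in either direction; inactive means the rest.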
# How the values were obtained:
# [1] = inhibitors of TNFa-induced NFkB p65 translocation, primary screen, imaging, HUVEC, MLSMR starter and 10KST1 sets (AID 438;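 active means inhibition above 20% together with a positive visual image hit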;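 further: compound added about 3h40 before a 20 min TNFalpha stimulation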;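 on inhibition: signal is the nuclear over cytoplasmic p65 intensity ratio per well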); conditions: HUVEC TNFa-induced p65 nuclear translocation; cell count: measured here: nuclei count (cytotoxicity indicator), at 2.08 µM; inhibition: at 2 µM, stronger effect = higher value, 0% TNFa-plus-vehicle, 100% no-TNFa wells
# [2] = inhibitors of mutant huntingtin aggregation, primary screen, imaging, exon1htt(103Q)mCFP cells, high-content imaging (AID 483;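 active means visual image review flags a hit and inhibition of aggregation exceeds 20%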;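 further: compound exposure lasted 3 days before fixation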;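 on nuclei count: percent of the per-plate median nuclei count of sample wells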); conditions: exon1htt(103Q)mCFP cell line, aggregate imaging, at 2 µM; inhibition of aggregation: stronger effect = higher value; nuclei count: measured here: cell count, toxicity
# [3] = inhibitors of E-selectin induction by TNFa, primary screen, imaging, HUVEC, immunofluorescence, MLSMR starter and 10KST1 sets (AID 487;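 active means visually confirmed hit in the image check and inhibition above 20%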;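 on inhibition: signal is fraction of cell area covered by stained E-selectin grains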;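 on nuclei count: 100% = median nuclei count of all wells on the same plate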); conditions: HUVEC TNFalpha-induced E-selectin immunofluorescence imaging, at 2 µM; inhibition: stronger effect = higher value; nuclei count: measured here: cell number, toxicity
# [4] = target: Voltage-gated potassium channel subunit beta-2 (Rattus norvegicus) (UniProt P62483); test: KvBeta enzyme negative modulators, primary screen, biochemical, NADPH fluorescence (AID 622;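 active means fluorescence slope higher than the sample average by over 3 SD, cut at about -0.22 in these data, passing the limit was not always enough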;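 further: slope of raw intensity against log time taken from 70 to 1610 s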); conditions: recombinant KvBeta, 4-cyanobenzaldehyde reduction, at 10 µM, stronger effect = higher value
# [5] = target: Voltage-gated potassium channel subunit beta-2 (Rattus norvegicus) (UniProt P62483); test: KvBeta positive modulators, primary screen, biochemical, NADPH fluorescence (AID 623;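 active means NADPH fluorescence slope more negative than the mean of all samples by about 3 SD, 99.7% confidence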;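 further: fluorescence intensity change per second fitted from 20 to 320 s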); conditions: Recombinant KvBeta, NADPH fluorescence decrease slope, 10 min; at 10 µM; stronger effect = lower value
# [6] = target: Alpha-2C adrenergic receptor (Homo sapiens) (UniProt P18825); test: modulators of alpha2C/GIRK thallium flux, primary screen, cell-based, HEK293 alpha2C/GIRK1/2 (AID 624); conditions: thallium flux BTC fluorescence, at 10 µM, actives lie on both sides;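 further: slope of fluorescence ratio to pre-addition baseline per second over 15 to 24 s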
# [7] = inhibitors of Sendai virus-induced IRF3 signaling, primary screen, TLR/RLR signaling modifier project, cell-based, Sendai virus stimulus, luciferase, 10K MLSCN set (AID 602276;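 active means inhibition at or above 50% at 10 µM; inactive means inhibition below 50%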;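 further: firefly luciferase from ISG56 promoter only with Renilla not read in this screen; 0% = Sendai virus plus DMSO and 100% = medium plus DMSO without virus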); conditions: HEK293 RL24 IRF3 luciferase reporter, at 10 µM, stronger effect = higher value
# [8] = inhibitors of poly I:C-induced TLR3 signaling, primary screen, cell-based, poly I:C stimulus, luciferase, 10K MLSCN set (AID 602277;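 active means inhibition of the reporter signal at or above 50%; inactive means inhibition below 50%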); conditions: HEK293-TLR3 RL24 IRF3 luciferase reporter, at 10 µM, stronger effect = higher value
# Alpha-2C adrenergic receptor (Homo sapiens), sequence (P18825 whole entry, looked up): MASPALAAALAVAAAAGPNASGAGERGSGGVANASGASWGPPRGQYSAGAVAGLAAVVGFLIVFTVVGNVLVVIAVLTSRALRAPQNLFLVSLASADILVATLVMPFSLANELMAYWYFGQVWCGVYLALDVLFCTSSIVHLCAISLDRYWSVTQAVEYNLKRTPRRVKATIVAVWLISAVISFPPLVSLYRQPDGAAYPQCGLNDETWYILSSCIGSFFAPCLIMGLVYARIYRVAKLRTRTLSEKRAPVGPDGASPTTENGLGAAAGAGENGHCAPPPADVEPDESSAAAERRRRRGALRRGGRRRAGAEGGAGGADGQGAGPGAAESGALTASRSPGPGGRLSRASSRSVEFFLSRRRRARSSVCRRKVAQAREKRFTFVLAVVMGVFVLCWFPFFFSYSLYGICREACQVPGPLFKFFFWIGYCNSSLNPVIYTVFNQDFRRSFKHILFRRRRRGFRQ
# Voltage-gated potassium channel subunit beta-2 (Rattus norvegicus), sequence (P62483 whole entry, looked up): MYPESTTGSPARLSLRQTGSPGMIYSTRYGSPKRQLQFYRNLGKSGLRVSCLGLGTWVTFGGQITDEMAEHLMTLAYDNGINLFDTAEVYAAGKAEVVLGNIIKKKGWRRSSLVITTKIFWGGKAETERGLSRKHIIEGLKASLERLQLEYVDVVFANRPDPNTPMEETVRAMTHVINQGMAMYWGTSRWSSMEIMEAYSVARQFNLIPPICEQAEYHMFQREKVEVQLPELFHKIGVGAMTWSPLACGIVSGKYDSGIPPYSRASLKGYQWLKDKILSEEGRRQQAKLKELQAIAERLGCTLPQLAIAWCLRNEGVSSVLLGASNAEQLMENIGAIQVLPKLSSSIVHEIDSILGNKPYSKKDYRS
Structure (SMILES),cell count [1],inhibition [1],inhibition of aggregation [2],nuclei count [2] [%],inhibition [3],nuclei count [3] [%],fluorescence slope [4],NADPH fluorescence slope [5],slope [6],inhibition [7],inhibition [8]
CN(Cc1nc(-c2ccncc2)no1)S(=O)(=O)c1ccc(Cl)cc1,601,-6.4% (inactive),-0.9% (inactive),88.3,1% (inactive),94.8,-0.543 (inactive),6.1e-06 (inactive),0.00478 (inactive),-18.2% (inactive),-26.6% (inactive)
[N-]=[N+]=CC(=O)CC(c1ccccc1)N1C(=O)c2ccccc2C1=O (stereo not given),229,0.5% (inactive),10.4% (inactive),58.6,-39.5% (inactive),115,-0.609 (inactive),-2.1e-05 (inactive),0.00641 (inactive),-5% (inactive),-29.5% (inactive)
COc1ccc(N2CCN(C(=O)COc3ccc4ccccc4c3)CC2)cc1,737,7.3% (inactive),7.5% (inactive),93.8,-29.6% (inactive),111,-0.468 (inactive),-5.8e-05 (inactive),0.00617 (inactive),4.32% (inactive),10.9% (inactive)
Nn1c(SCC(=O)Nc2ccc(Oc3ccccc3)cc2)nnc1C1CC1,331,-12.3% (inactive),17.5% (inactive),91.2,-57.3% (inactive),132,-0.378 (inactive),1.7e-05 (inactive),0.00645 (inactive),-8.58% (inactive),-16% (inactive)
O=C(NCc1ccco1)c1ccc2c(=O)n(CC3CCCO3)c(=S)[nH]c2c1 (stereo not given),318,-2.6% (inactive),-6.3% (inactive),120,-7.4% (inactive),101,-0.501 (inactive),-2.2e-05 (inactive),0.00599 (inactive),9.53% (inactive),15.2% (inactive)
CC(=O)c1cccc(NC(=O)N2CCCc3ccccc32)c1,334,2% (inactive),-9.8% (inactive),95.3,-43.9% (inactive),120,-0.622 (inactive),3.7e-06 (inactive),0.00357 (inactive),9.66% (inactive),-1.85% (inactive)
c1ccc(Cc2ccc(OCCn3cncn3)cc2)cc1,755,-5.6% (inactive),-15.5% (inactive),102,-68.7% (inactive),108,-0.477 (inactive),1.2e-05 (inactive),0.00592 (inactive),-18.4% (inactive),-0.13% (inactive)
Cc1ccc(Cn2c(CN3CCOCC3)nc3c2c(=O)n(C)c(=O)n3C)cc1,332,19.7% (inactive),16.7% (inactive),104,-3.6% (inactive),104,-0.48 (inactive),-4.2e-05 (inactive),0.00599 (inactive),2.2% (inactive),26.6% (inactive)
CN(C(=O)Cn1c(=O)n(CCCCC(=O)NC2CCCC2)c(=O)c2ccccc21)C1CCCCC1,347,-1.2% (inactive),-6.6% (inactive),107,-15.5% (inactive),117,-0.478 (inactive),1.3e-07 (inactive),0.00575 (inactive),16.4% (inactive),25.2% (inactive)
CC1CC(C)CN(CCCNC(=O)c2ccc3c(c2)NC(=O)C(N2CCCCC2)S3)C1 (stereo not given),395,-7.7% (inactive),-6.5% (inactive),101,-14.9% (inactive),113,-0.317 (inactive),6.4e-06 (inactive),0.00531 (inactive),-18.6% (inactive),-14.5% (inactive)
CN(c1ccccc1C(=O)N1CCN(c2cccc(Cl)c2)CC1)S(C)(=O)=O,313,-1.9% (inactive),3.7% (inactive),101,18.2% (inactive),120,-0.432 (inactive),-2.5e-05 (inactive),0.0047 (inactive),6.88% (inactive),8.69% (inactive)
CC(NC(=O)COc1ccccc1)C(=O)NC1=NCCS1 (stereo not given),356,2% (inactive),8.1% (inactive),104,-85.5% (inactive),128,-0.35 (inactive),-2.2e-05 (inactive),0.00548 (inactive),14.4% (inactive),20.3% (inactive)
C=CCN1C(=O)C2(C(C#N)=C(N)Oc3n[nH]c(CCC)c32)c2ccccc21 (stereo not given),389,3.2% (inactive),-32.8% (inactive),95.3,-37.6% (inactive),114,-0.625 (inactive),-3.8e-05 (inactive),0.00735 (inactive),11.3% (inactive),16.8% (inactive)
Cc1nc(SCCC(=O)O)c2ccccc2n1,310,-2.5% (inactive),9.6% (inactive),112,40.9% (inactive),105,-0.261 (inactive),-2.6e-06 (inactive),0.00515 (inactive),11.6% (inactive),18.5% (inactive)
COc1ccc2nc(NC(=O)C3CCCN(S(=O)(=O)c4cccc5nsnc45)C3)sc2c1 (stereo not given),607,-3.9% (inactive),-14% (inactive),113,2% (inactive),122,-0.455 (inactive),3.3e-05 (inactive),0.00595 (inactive),-3.68% (inactive),-37.1% (inactive)
CN(CC(=O)N1CCCc2c1c(=O)oc1ccc(O)cc21)Cc1ccccc1,418,5.7% (inactive),-21% (inactive),97.1,-85.3% (inactive),117,-0.258 (inactive),-4.5e-05 (inactive),0.00473 (inactive),11.5% (inactive),27.4% (inactive)
CC1CCC(NC(=O)Cn2ncc3ccccc32)CC1 (stereo not given),728,-3.7% (inactive),-13.1% (inactive),118,-59.2% (inactive),106,-0.577 (inactive),-4.8e-05 (inactive),0.00746 (inactive),-43.1% (inactive),-111% (inactive)
COC(=O)c1ccccc1NC(=O)N1CCCC1,380,-0.9% (inactive),0.5% (inactive),99.5,-45.5% (inactive),115,-0.434 (inactive),-3.7e-06 (inactive),0.00581 (inactive),-4.5% (inactive),0.116% (inactive)
COc1cc(C2c3c(oc4ccccc4c3=O)C(=O)N2c2ccc(C)cn2)ccc1O (stereo not given),464,2.1% (inactive),8.8% (inactive),107,-49% (inactive),122,-0.598 (inactive),-4.5e-05 (inactive),0.00645 (inactive),-5.41% (inactive),7.4% (inactive)
CCOc1ccc(NC(=O)CSc2nccn2C)cc1,309,15.3% (inactive),3.1% (inactive),106,-28.1% (inactive),114,-0.28 (inactive),1e-05 (inactive),0.00367 (inactive),-18.3% (inactive),-80.7% (inactive)
COc1ccc2[nH]c(=O)c(CN(Cc3cccs3)S(=O)(=O)c3cccc4nsnc34)cc2c1,510,-4.2% (inactive),-15.3% (inactive),110,-68.8% (inactive),110,-0.523 (inactive),-0.000153 (inactive),0.00524 (inactive),8.33% (inactive),71.5% (active)
Cc1ccc2c(c1)NC(=O)C(CC(=O)NC1CCCCC1C)O2 (stereo not given),611,2% (inactive),22% (inactive),86.3,21.5% (inactive),114,-0.51 (inactive),-4.1e-05 (inactive),0.00567 (inactive),9.73% (inactive),1.78% (inactive)
Cn1c(SCc2nnc3n2CCCCC3)nc2ccccc21,252,-15.3% (inactive),-3.3% (inactive),94.7,-94.2% (inactive),127,-0.433 (inactive),-2.7e-05 (inactive),0.00588 (inactive),14% (inactive),20% (inactive)
Cc1cccc(Cc2c(C)nc3nc(SCC(=O)NCc4ccco4)nn3c2C)c1,389,0.3% (inactive),5.8% (inactive),85.7,-79.7% (inactive),101,-0.463 (inactive),-5.1e-07 (inactive),0.00687 (inactive),10.8% (inactive),27.6% (inactive)
CC(C)OC(=O)CSc1nnc(-c2ccc(O)cc2)n1Cc1ccccc1,289,-1% (inactive),12.9% (inactive),106,-57.2% (inactive),105,-0.415 (inactive),-4.5e-05 (inactive),0.00549 (inactive),20.3% (inactive),16.8% (inactive)
